Hits are enriched below; roughly 1.2% of the tested compounds scored in any of these assays.
Tb PYK inh = T. brucei pyruvate kinase inhibition; TbPYK enzyme, Kinase-Glo Plus ATP luminescence, 45 min; Q57TT1; Potency, µM (titrated, usually from 76.8 µM), inactives show at the top dose activity, negative = inhibition, actives largely listed as inhibitors; 410,000 compounds, 0.12% hits; note: % is set by controls: 0 for no effect and ±100 for the full control effect; nearly all actives have a fitted effect of over 50% in size
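In this concentration-response screen, enzyme-free wells defined baseline while DMSO plates tracked drift. Each reaction combined TbPYK, substrate, compound and 130 uM ADP for 45 min at room temperature. Kinase-Glo Plus luminescence gave the signal.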
Giardia FBPA inh-1 = inhibitors of Giardia lamblia fructose-1,6-bisphosphate aldolase | AID 2451 | purified Giardia FBPA | 290,000 compounds, 0.71% hits | Potency, µM (series often up to 59.6 µM), for inactives: at the top dose activity, negative = inhibition, most hits filed as inhibitors; note: % is set by controls: 0 for no effect and ±100 for the full control effect; nearly all actives have a fitted effect of over 55% in size
Target sequence (A8B2U2 whole entry, looked up): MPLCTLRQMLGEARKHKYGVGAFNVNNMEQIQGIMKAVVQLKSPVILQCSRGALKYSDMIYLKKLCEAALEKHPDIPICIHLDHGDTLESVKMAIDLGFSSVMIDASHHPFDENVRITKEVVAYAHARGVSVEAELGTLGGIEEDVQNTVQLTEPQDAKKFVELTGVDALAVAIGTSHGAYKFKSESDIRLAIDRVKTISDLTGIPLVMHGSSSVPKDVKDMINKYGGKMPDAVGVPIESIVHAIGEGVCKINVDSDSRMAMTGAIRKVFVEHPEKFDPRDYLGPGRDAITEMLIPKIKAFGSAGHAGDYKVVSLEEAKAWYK
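40 nM FBPA preincubated 10 min at RT with compound (up to 57.5 uM final), then substrate plus GAPDH/TPI/NAD/arsenate coupling and diaphorase/resazurin added. Fluorescence read after 20 min at RT, 525/598 nm.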
NS1 function inh = influenza NS1 inhibition | Potency, µM (doses to about 46.1 µM), for the others: at the highest dose activity, positive = more growth | 270,000 compounds, 0.4% hits | AID 2326; calls by dose curve; note: actives are rising curves; nearly all actives have a fitted effect of over 50% in size
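A cell-based growth assay was used: compounds that relieve NS1-induced slow growth of budding yeast raise OD600. Assay medium was yeast nitrogen base with ammonium sulphate and -URA supplement, pH 6.0, with 2% galactose.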
AMA1 RON2 block = disrupts binding of P. falciparum AMA1 to RON2; AlphaScreen AMA1-biotinylated RON2 peptide binding; Potency, µM (top dose mostly 58.2 µM), without a hit: at the top dose activity change, negative = inhibition, usual class: inhibitors; 360,000 compounds, 0.2% hits; AID 720542;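 note: 0% = vehicle wells and -100% = peptide control; nearly all actives have a fitted effect of over 45% in size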
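AMA1 (3D7) with his tag at 25 nM final met compounds first, then biotinylated RON2 peptide at 25 nM; detection used donor plus acceptor beads, 10 µg/mL apiece, read by AlphaScreen after 30 min at room temperature.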
LmPK inhibitor = LmPK (Leishmania mexicana) enzyme inhibition | Q27686 | purified LmPK, Kinase-Glo ATP luminescence, 1 h | Potency, µM (highest dose often 57.5 µM), without a hit: at the top dose activity change, negative = inhibition, usual class: inhibitors | 290,000 compounds, 0.37% hits | AID 1721; note: % is set by controls: 0 for no effect and ±100 for the full control effect
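In 50 mM imidazole pH 7.2 with 7 mM MgCl2, LmPK (0.1 nM) turned over PEP (0.5 mM) and ADP (0.1 mM) for 1 h at room temperature. Luciferase read-out of ATP.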
Giardia growth = blocks growth of Giardia lamblia trophozoites; shares compounds with Giardia FBPA inh-1; Giardia lamblia trophozoite growth inhibition; Potency, µM (highest dose often 57.5 µM), inactives show at the top dose activity change, negative = inhibition, actives largely listed as inhibitors; 1,500 compounds, 5% hits; AID 2785;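 note: trophozoites exposed to compound for 48 h at 37 °C; % is set by controls: 0 for no effect and ±100 for the full control effect; nearly all actives have a fitted effect of over 70% in size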
Mammal cell tox = toxic to mammalian cells in Giardia aldolase counter-screen | shares compounds with Giardia FBPA inh-1 | Potency, µM (highest dose often 57.5 µM), inactives show at the highest dose viability change, negative = toxicity, most hits filed as inhibitors | mammalian cell viability counter-screen, qHTS | 1,500 compounds, 4% hits;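 note: Chinese hamster ovary cells used as mammalian cytotoxicity surrogate; viability measured as cellular ATP by luminescence; compound exposure lasted 48 h before reading; % is set by controls: 0 for no effect and ±100 for the full control effect; nearly all actives have a fitted effect of over 60% in size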
Giardia FBPA inh-2 = confirmation of Giardia fructose-bisphosphate aldolase inhibitors. purified Giardia aldolase enzyme activity, qHTS. AID 2787. Potency, µM (doses to about 57.5 µM), inactives show at the highest dose activity change, negative = inhibition, most hits filed as inhibitors. shares compounds with Giardia FBPA inh-1. 1,500 compounds, 5% hits; note: % is set by controls: 0 for no effect and ±100 for the full control effect; nearly all actives have a fitted effect of over 45% in size
Rabbit FBPA inh = blocks rabbit muscle aldolase in Giardia aldolase selectivity test; 1,500 compounds, 4% hits; Rabbit muscle FBPA enzyme inhibition, selectivity counter-screen; shares compounds with Giardia FBPA inh-1; Potency, µM (titrated, usually from 57.5 µM), for the others: at the top dose activity, negative = inhibition, actives largely listed as inhibitors; note: % is set by controls: 0 for no effect and ±100 for the full control effect; nearly all actives have a fitted effect of over 60% in size
GAPDH coupling = GAPDH inhibition flagged for Giardia aldolase hits; Potency, µM (series often up to 57.5 µM), for the others: at the top dose activity change, negative = inhibition, usual class: inhibitors; GAPDH coupling enzyme counterscreen, biochemical, qHTS; shares compounds with Giardia FBPA inh-1; 1,500 compounds, 6% hits; note: % is set by controls: 0 for no effect and ±100 for the full control effect; nearly all actives have a fitted effect of over 55% in size
* hit, by the source's call; ? = inconclusive; . = no result given; [ ] = dose if it differs, or a comment. Unless noted, calls come from the whole dose curve; as a rule, active = well fitted curve in the direction sought with a large enough effect; inconclusive = small, poorly fitted or top-dose-only effect, or another doubt; inactive = no such curve, though single readings can be large; an effect the other way counts as inactive or inconclusive. Potency is the fitted concentration of half-maximal effect.

SMILES | Tb PYK inh | Giardia FBPA inh-1 | NS1 function inh | AMA1 RON2 block | LmPK inhibitor | Giardia growth | Mammal cell tox | Giardia FBPA inh-2 | Rabbit FBPA inh | GAPDH coupling
O=[N+]([O-])c1ccc(COc2cccc(CNc3ccc(F)cc3)c2)cc1 | -4% | -6% | 19% | -29% | -1% | . | . | . | . | .
CC(C)(Oc1ccc(-c2cccc3ccccc23)cc1)C(=O)O | . | . | -12% | . | . | . | . | . | . | .
O=C(O)Cn1ncc2ccccc2c1=O | -3% | 3% | 4% | 9% | -4% | . | . | . | . | .
CCOC(=O)Cc1ccc(NC(=O)N2CCc3c(sc4c3CCCC4)C2c2ccc(F)cc2)cc1 (stereo unspecified) | -4% | . | . | . | . | . | . | . | . | .
CSS(=O)(=O)c1cccc2cccnc12 | ? | 18µM* | -56% | 18% | 10% | 23% | 0% | -15% | ? | ?
Cc1ccc(C(=O)O)cc1NC(=S)NC(=O)Cc1ccccc1 | -1% | 13% | 0% | 30% | -3% | . | . | . | . | .
Cc1c2ccccc2c(CSC(=N)N)c2ccccc12 | . | -14% | -6% | . | . | . | . | . | . | .
C1=CCC(CN2CCN(C3CCCCCC3)CC2)CC1 (stereo unspecified) | 26% | 14µM* | . | 5% | -9% | -10% | 6% | 1% | -2% | 0%
Cc1oc(CSCCSCc2cc(C(=O)O)c(C)o2)cc1C(=O)O | 13% | 14µM* | ? | 3% | 2% | 61% | 9% | -1% | -7% | 11%
CCc1ccc(CN2CCN(C(=O)c3ccco3)CC2)cc1 | 5% | 28µM* | 1% | ? | 2% | 10% | 11% | 9% | 1% | 11%
CC1=NN(C(N)=S)C(=O)C1N=Nc1cccc(C(=O)O)c1 (stereo unspecified) | -8% | ? | 17% | 98% | -2% | -15%[38.3 µM] | -2% | -16% | -12% | -8%
CCN(CC)S(=O)(=O)c1ccc(C)c(NC(=O)CNCCN(C(C)C)C(C)C)c1 | 37% | 14µM* | 3% | -13% | 3% | 24% | 13% | 7% | 3% | 12%
Cc1cccc(NNC(N)=S)c1 | -2% | 20µM* | 5% | 8% | -1% | 11% | 11% | 0% | 0% | 10%
O=C(O)CNC(=O)CC1S/C(=N/N=C2/NC(=O)CS2)NC1=O (stereo unspecified) | -26% | 18µM* | 3% | 7% | 3% | ? | 14% | -2% | 1% | 12%
CCCCCCN1C=C/C(=C\C=C(C#N)C#N)c2ccccc21 | ? | -6% | 9% | -15% | ? | . | . | . | . | .
Cc1c(N=C2C=C(Br)C(=O)C(Br)=C2)c(=O)n(-c2ccccc2)n1C | -29% | 14µM* | 5% | ? | ? | -12%[10.4 µM] | 0% | ? | -27% | ?
Cc1ccc(NC(=O)CSc2nc3nc(C)c(Br)cc3[nH]2)cc1F | 2% | 18µM* | -6% | 14% | 12% | ? | 6% | 6% | 6% | 17%
COCc1cc(=O)[nH]c(=S)[nH]1 | -7% | 4.5µM* | 10% | 27% | -2% | ? | -4% | 5% | 1% | 13%
Cc1[nH]n(-c2ccccc2)c(=O)c1N=Nc1cccc([N+](=O)[O-])c1 | 3% | 8.9µM* | 26% | 11% | 5% | -37%[38.3 µM] | 5% | 5% | 9% | -3%
COc1ccc(CN2CCN(CCCc3ccccc3)CC2)c(OC)c1 | . | 16µM* | . | . | 0% | 8% | -14% | -1% | 5% | 13%

Screens from PubChem BioAssay.
